# Compound activity deposited in PubChem by Sanford-Burnham Center for Chemical Genomics.
# MPTP inh: mitochondrial permeability transition pore inhibitors, primary screen, biochemical, isolated mouse mitochondria, absorbance | inhibition, % at 10 µM | actives 1.4% (n = 360,000) | AID 602449, 2012 | Ca2+ swelling absorbance, 30 min;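 active means inhibition of 50% or more, scaled per plate between neutral and stimulator controls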;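 further: 0% = DMSO wells given calcium and 100% = 1 mM EGTA wells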
# H9c2 TAG inh: inhibitors of triacylglycerol accumulation, primary screen, cell-based, uHTS, fluorescence, H9c2 | H9c2 cells, Nile Red lipid (TAG) fluorescence; cells loaded with 200 µM oleic acid | inhibition, % at 12.5 µM | actives 0.66% (n = 230,000);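 active means pattern-corrected inhibition of lipid staining of at least 50% with the nuclear-stain viability signal not falling by more than 50%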;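 further: 0% = DMSO wells and 100% = triacsin C control wells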
# NadD block: inhibitors of S. aureus NadD, primary screen, biochemical, colorimetric, uHTS; inhibition, % at 20 µM; AID 602399, 2012; purified NadD enzyme, colorimetric absorbance read-out; Nicotinate-nucleotide adenylyltransferase NadD (Staphylococcus aureus N315); actives 0.78% (n = 360,000); in the data active means inhibition above about 26%
# aDG glyco up: activators of alpha-DG glycosylation, primary screen, uHTS, Pro5-aDG cells, AlphaScreen; alpha-DG glycosylation AlphaScreen (IIH6); 0% Pro5, 100% B10-LARGE cell signal; activation, % at 10 µM; actives 0.22% (n = 360,000);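 active means activation of at least 8% versus controls, or a plate z-score of at least 8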;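 further: Pro5 are CHO cells carrying HIG-tagged alpha-DG that lacks glycosylation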
# NadD inh conf: inhibitors of S. aureus NadD, confirmation, biochemical, colorimetric, single concentration; inhibition, % at 20 µM; actives 13% (n = 2,000); shares compounds with NadD block; purified S. aureus NadD, colorimetric enzyme assay; in the data active means inhibition mostly above about 42%, no sharp cut-off; inactive means mostly below about 42%
# * = called active by the depositor; . = no result given. An excerpt weighted towards active compounds, which were near 2.7% of everything screened.
SMILES,MPTP inh,H9c2 TAG inh,NadD block,aDG glyco up,NadD inh conf
CCN=C1S/C(=C\c2ccc(-c3cccc(C(=O)O)c3)o2)C(=O)N1CC,11,3,6,0,.
Clc1cccc(CNc2ccn3nc(-c4cccc(OCc5ccccc5)c4)cc3n2)c1,4,12,6,0,.
COc1ccc(COc2cc(-c3cccc(OC)c3)nc3ccc(NC(=O)c4ccc(N(C)C)cc4)cc23)cc1,2,38,27,-1,.
NS(=O)(=O)c1ccc(NC(=O)/C=C/c2cn(-c3ccccc3)nc2-c2cccc(Cl)c2)cc1,3,34,41*,0,34
Cc1ccccc1NC(=O)CNC(=O)c1ccc(C(F)(F)F)cc1,0,.,2,0,.
Nc1[nH]c(C(=O)c2ccccc2)c(-c2ccccc2Br)c1C(=O)NCc1ccc(-c2ccccc2)cc1,0,.,36*,0,50*
COc1ccc(CC(=O)Nc2nc(OCCN3CCCC3=O)cnc2-c2cccc(C(F)(F)F)c2)cc1,0,1,-3,0,.
CC(C)(C)c1ccc(C(=O)N2CCC(NC(=O)c3ccccc3)CC2)cc1,0,.,-2,0,.
Cc1cccc(OCC(=O)Nc2ccc(C(=O)Nc3ccccc3C(=O)O)cc2)c1,0,-1,2,0,.
CCOc1cccc2sc(N3CCN(C(=O)c4ccc5ncsc5c4)CC3)nc12,-1,-15,-5,0,.
COc1cccc([C@@H]2CC=C(C(=O)O)[C@H](c3ccc(Br)cc3)N2S(=O)(=O)c2ccc(C)cc2)c1,1,2,7,0,.
Cc1ccc(-c2nc3ccc(Br)cn3c2Cc2cccc(F)c2)cc1,0,.,31*,0,6
NC(=O)[C@@H]1CC2(CC(c3cccc(NC(=O)CC(c4ccccc4)c4ccccc4)c3)=NO2)CN1C(=O)c1ccc(Cl)cc1 (some centres not stated),1,13,32*,0,23
O=S(=O)(c1ccc(NC(=S)N/N=C/c2c3ccccc3cc3ccccc23)cc1)N1CCOCC1,4,.,34*,-1,28
Cc1ccc(S(=O)(=O)c2cc3c(=O)n4cccc(C)c4nc3n(C3CCCCC3)c2=N)cc1,1,.,13,0,.
COc1ccc(-c2nc(N3CCCCCC3)sc2C(=O)c2ccccc2)cc1,2,-1,8,0,.
Cc1ccc(S(=O)(=O)Nc2cccc(-c3ccc(N4CCCCCC4)nn3)c2)cc1,1,.,34*,0,21
CC(C)n1c(=S)[nH]c2scc(-c3cccs3)c2c1=O,16,8,30*,0,67*
Cc1cccn2c(=O)c3cc(S(=O)(=O)c4ccccc4)c(=N)n(Cc4ccc(F)cc4)c3nc12,-2,.,32*,0,13
CCOc1ccc(/C=N/NC(=O)c2ccccc2C)cc1CN1CC2CC(C1)c1cccc(=O)n1C2 (configuration not stated),0,.,9,0,.
COc1cc(OC)cc(C2=Cc3ccc(OC)cc3C(CC(C)=O)N2c2ccc(-c3cncnc3)cc2)c1 (configuration not stated),1,.,0,0,.
O=C(c1ccccc1NS(=O)(=O)c1ccc(F)cc1)N1CCCCC1,0,-8,2,0,.
CC(C)c1ccc(/C=C2\SC(=O)N(CC(=O)NCCCn3ccnc3)C2=O)cc1,11,.,34*,0,-5
O=C(Nc1ccc(N2CCCC2)cc1)c1cc(Cl)ccc1Cl,1,9,52*,0,12
Cc1cscc1-c1ccc(C(=O)Nc2c(C)cccc2C)o1,0,-15,31*,0,38
Cc1cc(C)c2nc(NC(=O)c3cccc(S(=O)(=O)N4CCc5ccccc54)c3)sc2c1,2,.,44*,0,0
CCCN(CCC)S(=O)(=O)c1ccc(C(=O)Nc2nnc(-c3cc(OC)cc(OC)c3)o2)cc1,-29,9,58*,5.5*,6
